# Screening data from PubChem BioAssay.
# KDM5B inhibitor: inhibitors of human KDM5B histone demethylase; Q9UGL1; KDM5B demethylase, FDH-coupled NADH fluorescence (FDH is formaldehyde dehydrogenase); Potency, µM (titrated, usually from 57.7 µM), most hits filed as inhibitors; hit rate 2.6% among 220,000; AID 1347165; active = well fitted inhibition curve with a large enough effect; note: 0% is about no effect; nearly all actives have a fitted effect of over 70% in size
#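 Compound dilutions met 200 nM (final) KDM5BΔAP for 10 min at room temperature before substrate addition. The substrate mix held 12.5 µM H3K4me3 with cofactors 25 µM α-ketoglutarate and 50 µM Fe²⁺. NADH signal gain over 30 min defined activity.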
# An asterisk follows results filed as active; i = inactive. The sample as a whole holds a higher share of hits than the screen did. Potency is the fitted concentration of half-maximal effect.
SMILES,KDM5B inhibitor
O=C1N(CC2CCC2)CCCC12CCN(S(=O)(=O)N1CCOCC1)C2 (stereo not given),i
COc1ccccc1-c1cc(C(=O)NC(C)C)nn2cccc12,i
O=C1NC2(CCN(C(=O)c3ccccc3)C2)Oc2ccccc21 (stereo not given),i
Cc1cccn2cc(COc3ccc(C(=O)O)cc3)nc12,i
CC1CCC(NC(=O)c2cc3n(n2)CC(c2ccc(Cl)cc2)OC3)CC1 (stereo not given),i
COc1ccc(-c2noc([C@@H]3CCCN3C(=O)c3ccc(F)c(Cl)c3)n2)cc1,i
CC(C)(C)c1ccc2c(c1)OCCOCCOCCOc1cc(C(C)(C)C)ccc1OCCOCCOCCO2,i
O=C(CCC1CCN(S(=O)(=O)c2ccccc2)CC1)NCc1cccc(F)c1,i
O=C(Cc1ccc(-c2ccccc2)cc1)NCCS(=O)(=O)N1CCN(c2cccc(Cl)c2)CC1,i
Cc1ccc(C(=O)N2CCCC3(C2)NC(=O)N(Cc2ccccc2)C3=O)cc1 (stereo not given),i
CC(C)CCNC(=O)N1CCC(Oc2ncccc2C(=O)N2CCCCC2)C1 (stereo not given),i
O=[S+]([O-])(NC1CCCN(c2nc3ncccc3o2)C1)c1cccc(C(F)(F)F)c1 (stereo not given),i
O=C(CCc1ccccc1)N1CC2(C1)CN(c1ccccc1)C(=O)O2,i
Cc1cc(SCC(=O)c2c(N)n(Cc3ccccc3)c(=O)n(C)c2=O)nc2ccccc12,i
Cn1ccc2c(C(=O)NCc3cccnc3)nc(-c3ccccc3C(F)(F)F)cc21,35µM*
CCOc1ccc(C(=O)NC2CCN(c3cc(-c4cccs4)[nH]n3)CC2)cc1OCC,i
COc1ccc(-c2nc3c(c(=O)[nH]2)CCN(C(=O)Nc2ccc4c(c2)CCC4)C3)cc1,i
COc1ccc(C(=O)N2CCc3nc(C)nc(-c4ccc(OC)cc4)c3CC2)cc1,i
COc1ccc(NC(=O)c2cc(-c3cccnc3)nc3ccccc23)cc1,i
Cn1cc(CN2CCc3ccccc32)ccc1=O,10µM*
COc1cccc(CCC(=O)NCc2nnc3ccc(-c4ccccc4)nn23)c1,i
O=C(NC1CCN(c2nc3ncccc3o2)CC1)c1cccc(Cl)c1,28µM*
Cc1cccc(C(=O)NC2CCN(c3cc(-c4cccs4)[nH]n3)C2)c1 (stereo not given),11µM*
Cc1ccc(NC(=O)N2CCCC(Cn3cnc4cccnc43)C2)c(Cl)c1 (stereo not given),i
CNC(=O)c1cc(-c2cccc(OC)c2OC)cc2c1OCCN2Cc1cccnc1,32µM*
SMILES,KDM5B inhibitor
CN(C)CCNC(=O)c1cnc2c(c1)N(Cc1ccccc1)CCC2,35µM*
O=C(CCn1cccn1)Nc1cccc(C(F)(F)F)c1,i
CN(C(=O)c1cc(=O)[nH]c2ccccc12)C1CCCC1,i
Cn1cccc1C(=O)C(=O)Nc1nn(C)c2cccc(N3CCOC3=O)c12,i
Cc1nc2c(NC(=O)C3COc4ccccc4O3)cccn2n1 (stereo not given),i
COc1ccccc1N1CCN(Cc2ccc(=O)n(C)c2)CC1,i
CCn1ccc(C(=O)N2CCC3(CC2)CC(N(C(=O)c2ccccc2)C2CC2)CCO3)n1 (stereo not given),i
Cc1noc(C)c1S(=O)(=O)N1C[C@@H](Oc2cccnc2)C[C@H]1C(=O)N1CCCC1,i
O=S(=O)(c1cccc(-c2n[nH]c(=S)n2Cc2ccccc2)c1)N1CCOCC1,i
COc1ccc(-c2nnc3ccc(N4CCN(c5ccccn5)CC4)nn23)nc1,i
CCCCS(=O)(=O)c1oc(-c2ccc(F)cc2)nc1S(=O)(=O)c1ccc(C)cc1,i
COc1ccccc1C(=O)Nc1ccccc1OCC1CCCO1 (stereo not given),i
COc1ccc(C(C(=O)NC2CCCC2)N(Cc2cccnc2)C(=O)Cc2cccs2)cc1OC (stereo not given),i
O=C(c1cn(-c2ccccc2)nn1)N1CCc2ccccc2C1,i
COC(=O)c1c(NC(C)=O)c2cc(NC(C)CC(C)(C)O)cnc2n1CCC(C)C (stereo not given),20µM*
CC1CCCN(S(=O)(=O)c2cc3c(cc2Cl)NC(=O)CO3)C1 (stereo not given),i
O=C(NCC(=O)N1CCN(c2ccccn2)CC1)c1cc2ccccc2[nH]1,14µM*
CCC(C(=O)Nc1nc2ccc(C)cc2s1)c1ccccc1 (stereo not given),i
CCCC(C)C(=O)NCc1ccccn1 (stereo not given),i
CC(=O)NC1(C)CCCN(Cc2cccc(-c3ccccc3)c2)C1 (stereo not given),i
